The text below walks through data of PubChem BioAssay (NCATS).

Structures are written as SMILES. Records with an inconclusive call do not appear. Where a call stands in place of a potency, no number is given. Activity calls are given as the source filed them. Calls come from the whole dose curve; as a rule, active = well fitted activation curve with a large enough effect; inconclusive = small, poorly fitted or top-dose-only effect; inactive = flat fitted curve, though single readings scatter.
Potency is the fitted concentration of half-maximal effect.

This assay can be described thus: Primary redox qHTS assay for identification of artifact compounds. (AID 1845223). Particulars: Amplex Red/HRP redox cycling with DTT, fluorescence; series mostly up to 53.8 µM. The essentials:
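Amplex Red (25 uM) and HRP (250 mU/mL) in HBSS, with compounds for 15 min, then 250 uM DTT for 30 min, room temperature, dark. Fluorescence 525/598 nm read; normalized to DMSO and 10 uM DA3003; Hill fit.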
Background: qHTS replaces the single test concentration by a dilution series.
With `COC1CCCC(C)OC(=O)Cc2cc(O)cc(O)c2C(=O)C1` (stereo not drawn), the Potency entry is “inactive”.

On to `CN1CCCCC1Cn1cc(C(=O)c2cc([N+](=O)[O-])ccc2I)c2ccccc21` (stereo not drawn), for which the Potency entry was “inactive”. Still for that read-out and setting: with `C=C1C(=O)CC2OC2(C)CC2OC(=O)C(=C)C2C(O)C1OC(=O)/C(C)=C\C` (stereo not drawn) the entry was “inactive”. `CN1C(=O)[C@@H](Cc2c[nH]c3ccccc23)N=C(c2ccccc2F)c2ccccc21`: the Potency entry was “inactive”. With `C#C[C@]1(O)CC[C@H]2[C@@H]3CC[C@H]4Cc5nc6nc7ccccc7n6cc5C[C@]4(C)[C@H]3CC[C@@]21C`, the Potency result is “inactive”.

For the compound `CCC1C2CC3C4N(C)c5ccccc5C45CC(C2C5O)N3C1O` (stereo not drawn), the Potency entry was “inactive”. For `C[C@@H]1O[C@@H](OC2CCC3(C=O)C(CCC4C3CCC3(C)C(C5=CC(=O)OC5)C(O)CC43O)C2)[C@H](O)[C@H](O)[C@H]1O[C@@H]1O[C@H](CO)[C@@H](O)[C@H](O)[C@H]1O` (stereo partly drawn), the Potency result is “inactive”. Still for that read-out and setting: with `C=C(C)C(=O)O[C@H]1[C@@H]2[C@H](C)C(=O)O[C@@H]2C[C@@H](C)[C@@H]2C=CC(=O)[C@]21C` the entry was “inactive”; with `CCN1C[C@]2(COC)CC[C@H](O)[C@@]34C5C[C@@H]6[C@@H](OC)C[C@@](OC(C)=O)(C5[C@@H]6OC(C)=O)[C@H]([C@H](OC)C23)[C@@H]14` (stereo partly drawn), “inactive”; with `C[C@]12CC[C@H](O)C[C@@]1(O)CC[C@@H]1[C@@H]2CC[C@]2(C)[C@@H](c3ccc(=O)oc3)CC[C@]12O`, “inactive”. With `CN1C(=O)N(c2ccc(C#N)c(C(F)(F)F)c2)C(=O)[C@@]1(CO)c1ccccc1`, the Potency result was “inactive”.

As for `CC(=O)O[C@H]1C[C@]2(O)[C@@H]3CC[C@@H]4C[C@@H](O)CC[C@]4(C)[C@H]3CC[C@]2(C)[C@H]1c1ccc(=O)oc1`, the Potency result is “inactive”.

For the compound `CCCCCn1cc(C(=O)Oc2cccc3cccnc23)c2ccccc21`, the Potency result is “inactive”.

For `CN=C(NS(=O)(=O)c1ccc(Cl)cc1)N1C[C@H](c2ccccc2)C(c2ccc(Cl)cc2)=N1`, the Potency result is “inactive”.

As for `COC1CC(O[C@H]2CC[C@@]3(C)C(CCC4C3CC[C@]3(C)C(C5=CC(=O)OC5)CCC43O)C2)OC(C)C1OC1OC(COC2OC(CO)C(O)C(O)C2O)C(O)C(O)C1O` (stereo partly drawn), the redox activity (% of DA3003) was 16.1% [at 11.5 µM] (inactive). As for `C=C(C)[C@@]12O[C@@H]1[C@@]1(C)C(=CC2=O)CC[C@@H](OC(C)=O)[C@@H]1C`, the Potency entry was “inactive”. Regarding `CN1Cc2c(ccc3c2OCO3)[C@@H]2[C@H]1c1cc3c(cc1C[C@@H]2O)OCO3`, the Potency entry is “inactive”.

For the compound `CN(Cc1cccc(-c2ccncc2)c1)C(=O)Oc1ccc(-c2ccc(C(N)=O)cc2)cc1`, the Potency result is “inactive”. In the case of `CC1=CC2OC3CC(O)[C@](C)([C@@]2(C)C(O)C1=O)[C@]31CO1` (stereo partly drawn), the Potency entry was “inactive”. `CC[C@H](O)[C@@H](C)[C@H]1O[C@@H]1C[C@H](C)/C=C/C=C(\C)[C@H]1OC(=O)C[C@H](O)CC[C@@](C)(O)[C@@H](OC(C)=O)/C=C/[C@@H]1C`: the Potency entry is “inactive”. Turning to `CN(C(=O)C(c1ccccc1)c1ccccc1)[C@H](CN1CC[C@H](O)C1)c1ccccc1`, the Potency entry was “inactive”. Consider `COC(=O)C12C(=O)C(C)(O)C(=O)C1(C)C(C)=CC1C34CCC(OC3=O)C(C)(C)C4CCC12C` (stereo not drawn), for which the Potency entry was “inactive”.

Take `CCOc1ccc(Oc2ccc(OCc3cc(F)ccc3F)cc2)c(N)c1`: the Potency result was “inactive”. `Cc1ccc2c(c1)[C@H]1CN(C)CC[C@H]1N2C(=O)CSc1nnnn1-c1ccc(Cl)cc1`: the Potency entry was “inactive”. The same measure, in the same setting: with `C=C1C2(C)CC3C(C)(O)C4=CC(=O)OC(C)(C)C4=CCC3(C)C13C(=O)OC(C)C3(O)C2=O` (stereo not drawn) the figure was 733 nM (active); with `Fc1cc(F)c2c(c1)C1C=CCC1C(c1cccnc1)N2` (stereo not drawn), “inactive”; with `CCCN(CCC)[C@@H]1CCc2ccc3[nH]c(C#N)cc3c2C1`, “inactive”. Consider `C[C@]12CC[C@H](O)C[C@@H]1CC[C@@H]1[C@@H]2CC[C@]2(C)[C@@H](C3=CC(=O)OC3)CC[C@]12O`, for which the Potency entry is “inactive”. Regarding `CC1=CC(=O)[C@@H](O)[C@@]2(C)C1C[C@H]1OC(=O)[C@H](O)[C@@]3(O)[C@@H](C)[C@@H](O)[C@H](O)C2[C@@]13C` (stereo partly drawn), the Potency entry was “inactive”. For the compound `c1ccc([C@@H]2C[C@H]2NC2CCNCC2)cc1`, the Potency entry is “inactive”.

Consider `CC(=O)OC[C@]12[C@H](OC(C)=O)C(=O)[C@@H]3[C@@H](O)[C@@]14O[C@@]3(C)COC(=O)c1cccnc1[C@@H](C)[C@H](C)C(=O)O[C@@H]([C@H](OC(C)=O)[C@@H]2OC(C)=O)[C@]4(C)O`, for which the Potency result was “inactive”. With `Cc1c(N[C@@H](c2nnc(-c3ccc(C#N)cc3)o2)[C@H](C)O)ccc(C#N)c1Cl`, the Potency result is “inactive”. As to `COc1ccc2c(c1)c(CCN(C)C)cn2S(=O)(=O)c1ccccc1`, the Potency entry is “inactive”.
